Among the data in PubChem BioAssay (Tox21) are Potency and activity change, negative = inhibition values, retold here.

A number with no mark means an inactive call. A call without a number means that no potency is given here. Calls of active or inactive are those of the source. The call rests on the fitted dose curve.

Chain of Acetylcholinesterase (Homo sapiens) (P22303 whole entry, looked up): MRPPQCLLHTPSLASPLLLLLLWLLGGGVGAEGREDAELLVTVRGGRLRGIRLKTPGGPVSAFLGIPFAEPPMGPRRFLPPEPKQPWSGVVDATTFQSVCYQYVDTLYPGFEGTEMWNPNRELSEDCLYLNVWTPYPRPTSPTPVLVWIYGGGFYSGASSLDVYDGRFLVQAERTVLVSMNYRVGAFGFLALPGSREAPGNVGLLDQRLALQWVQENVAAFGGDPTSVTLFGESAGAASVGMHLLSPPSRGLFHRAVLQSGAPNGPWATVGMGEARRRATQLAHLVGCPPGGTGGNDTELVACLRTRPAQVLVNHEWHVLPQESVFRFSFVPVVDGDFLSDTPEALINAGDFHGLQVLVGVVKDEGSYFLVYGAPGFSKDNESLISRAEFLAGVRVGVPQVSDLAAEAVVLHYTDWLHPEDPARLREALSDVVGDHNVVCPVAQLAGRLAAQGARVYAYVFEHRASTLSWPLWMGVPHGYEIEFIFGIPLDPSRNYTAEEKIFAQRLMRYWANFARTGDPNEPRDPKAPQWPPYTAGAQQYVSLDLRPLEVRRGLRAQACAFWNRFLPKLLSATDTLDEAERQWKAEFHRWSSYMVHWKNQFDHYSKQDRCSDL

In this experiment the target is Acetylcholinesterase (Homo sapiens) (UniProt P22303). Put plainly: Acetylcholinesterase (AChE) small molecule antagonists: enzyme-based qHTS assay (AID 1347397). Further: nearly all actives have a fitted effect of over 55% in size. As to conditions: Potency: AChE enzyme activity inhibition; series mostly up to 115 µM. The source says:
National Center for Advancing Translational Sciences [NCATS]
Division of Preclinical Innovation [DPI]
U.S. Environmental Protection Agency [EPA]
National Institutes of Environmental Health Sciences [NIEHS]
National Toxicology Program [NTP]
U.S. Food and Drug Administration [FDA]
Acetylcholinesterase (AChE) is the primary cholinesterase in the body that hydrolyzes a key neurotransmitter, acetylcholine. Inhibition of AChE activity can lead to neurotoxicity. The known inhibitors include organophosphorous pesticides (OP), chemical warfare agents, drugs, and various phytochemicals.
An enzyme-based assay with the recombinant human AChE and Amplite Colormetric acetylcholinesterase assay kit (AAT Bioquest, Sunnyvale, CA) was used to evaluate the chemicals in the Tox21 10K library that inhibit AChE activity. The assay uses 5, 5-dithiobis-(2-nitrobenzoic acid) (DTNB) to quantify the thiocholine produced from the hydrolysis of acetylthiocholine by AChE.
Tox21 Assay Protocol Summary:
For the enzyme-based AChE assay, recombinant human AChE (50 mU/mL) in 4 uL/well was dispensed into black, clear-bottom 1536-well plates using a Multidrop Combi dispenser (Thermo Scientific, MA). Then, 23 nL of compound or DMSO (vehicle control) was transferred into the assay plates by a Pintool Station (Wako Automation, CA). The plates were incubated for 30 min at room temperature, followed by the addition of 4 uL of colorimetric detection cocktail solution (DTNB, acetylthiocholine) into each well using a Flying Reagent Dispenser (Beckman Coulter, CA) and then 10 min incubation at room temperature.
A general note: Quantitative high-throughput screening tests each substance at several concentrations.
In the case of `CC(N)=S`, the Potency entry is “inactive”.
Take `COc1cc(OC)nc(NC(=O)NS(=O)(=O)c2ncccc2OCC(F)(F)F)n1`: the Potency result is “inactive”.
For the compound `CNC(=O)Oc1ccccc1C1OCCO1`, the Potency result is “inactive”.
On to `O=[N+]([O-])c1ccc(CBr)cc1`, for which the Potency entry is “inactive”.
Same read-out and setting: the entry for `CCOC(=O)C(c1c(O)c2ccccc2oc1=O)c1c(O)c2ccccc2oc1=O` is “inactive”; for `CC1CN1P(=O)(N1CC1C)N1CC1C` (stereo not given) it is “inactive”; for `O=C(CCN1CC1)OCC(CO)(COC(=O)CCN1CC1)COC(=O)CCN1CC1` it is “inactive”.
The same measure, in the same setting: next, `CC1(C)C(=O)NC(=O)NC1=O`: “inactive”; `CCS(=O)(=O)CCSP(=O)(OC)OC`: “inactive”; `CCS(=O)(=O)C(C)(C)S(=O)(=O)CC`: “inactive”.
As for `C(CCOCC1CO1)COCC1CO1` (stereo not given), the Potency result is “inactive”.
On the same count and under the same terms, next, `OCCBr`: “inactive”.
As to `CCOC(=O)NC(=S)Nc1ccccc1NC(=S)NC(=O)OCC`, the Potency result was “inactive”.
Still for that read-out and setting: next, `N#CC(Cl)(Cl)Cl`: “inactive”; `CN(N=O)C(N)=O`: “inactive”.
Same read-out and setting: the entry for `ClC(Cl)C(Cl)Cl` is “inactive”.
Regarding `CC1=C(C(=O)Nc2ccccc2)S(=O)(=O)CCO1`, the Potency entry was “inactive”.
On the same count and under the same terms, next, `O=CNC(N1CCN(C(NC=O)C(Cl)(Cl)Cl)CC1)C(Cl)(Cl)Cl` (stereo not given): “inactive”; `CCC#N`: “inactive”; `ClCCOCOCCCl`: “inactive”.
As for `CCC1(c2ccccc2)C(=O)NC(=O)NC1=O`, the Potency entry was “inactive”.
As to `O=C(NCO)NCO`, the Potency result is “inactive”.
Same read-out and setting: the entry for `Cc1ccccc1CO[C@@H]1C[C@@]2(C(C)C)CC[C@]1(C)O2` is “inactive”.
As to `COc1cc(OC)nc(Sc2cccc(Cl)c2C(=O)O)n1`, the Potency entry was “inactive”.
In the case of `CCOc1nc(C(Cl)(Cl)Cl)ns1`, the Potency result was “inactive”.
On the same count and under the same terms, the entry for `CC(C(O)c1ccccc1)N(C)C/C=C/c1ccccc1` (stereo not given) is “inactive”; for `O=C(Cc1ccccc1)OCc1ccccc1` it is “inactive”.
Same read-out and setting: next, `C[N+](C)=CCl`: “inactive”.
On the same count and under the same terms, next, `c1ccc(N2CCNCC2)cc1`: “inactive”; `ClC(Cl)(Cl)C(Cl)(Cl)Cl`: “inactive”.
On to `CC(C)(C)OC(=O)c1ncn2c1[C@@H]1CCCN1C(=O)c1c(Br)cccc1-2`, for which the Potency result is “inactive”.
`COC(=O)C(c1ccccc1)C1CCCCN1` (stereo not given): the Potency entry was “inactive”.
Regarding `OC(Cn1cncn1)(c1ccc(F)cc1)c1ccccc1F` (stereo not given), the Potency result was “inactive”.
Take `COc1cccc(C(=O)NN(C(=O)c2cc(C)cc(C)c2)C(C)(C)C)c1C`: the Potency entry is “inactive”.
`CCCCN(CCCCO)N=O`: the Potency result was “inactive”.
Turning to `O=NN1CCN(N=O)CC1`, the Potency entry is “inactive”.
In the case of `O=C1c2ccccc2C(=O)c2ccccc21`, the activity change, negative = inhibition was -0.378% [at 23.6 µM].
Regarding `C1CCC(C2CCCCC2)CC1`, the Potency result is “inactive”.
As to `O=C(O)c1ccc2[nH]cc(CCCCN3CC=C(c4ccccc4)CC3)c2c1`, the Potency result was “inactive”.
As to `O=C(Oc1ccc(Br)cc1)N1CCN2CCC1CC2`, the Potency entry was “inactive”.
